# About 14,000 (4.5%) of roughly 310,000 compounds showed an effect of 50% or more. Effects have a minus sign here. The list comes from a sample in which strong results are over-represented; it also holds similar structures and randomly drawn compounds.
# Target: human ether-à-go-go-related gene (hERG) potassium channel (human, UniProt Q12809)
# Test: primary screen, population patch clamp on CHO cells stably expressing hERG; higher = less effect of the substance
# 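Further: peak tail current of the secondary pulse compared with the same well before compound.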
# Sequence of human ether-à-go-go-related gene (hERG) potassium channel (Q12809 whole entry, looked up): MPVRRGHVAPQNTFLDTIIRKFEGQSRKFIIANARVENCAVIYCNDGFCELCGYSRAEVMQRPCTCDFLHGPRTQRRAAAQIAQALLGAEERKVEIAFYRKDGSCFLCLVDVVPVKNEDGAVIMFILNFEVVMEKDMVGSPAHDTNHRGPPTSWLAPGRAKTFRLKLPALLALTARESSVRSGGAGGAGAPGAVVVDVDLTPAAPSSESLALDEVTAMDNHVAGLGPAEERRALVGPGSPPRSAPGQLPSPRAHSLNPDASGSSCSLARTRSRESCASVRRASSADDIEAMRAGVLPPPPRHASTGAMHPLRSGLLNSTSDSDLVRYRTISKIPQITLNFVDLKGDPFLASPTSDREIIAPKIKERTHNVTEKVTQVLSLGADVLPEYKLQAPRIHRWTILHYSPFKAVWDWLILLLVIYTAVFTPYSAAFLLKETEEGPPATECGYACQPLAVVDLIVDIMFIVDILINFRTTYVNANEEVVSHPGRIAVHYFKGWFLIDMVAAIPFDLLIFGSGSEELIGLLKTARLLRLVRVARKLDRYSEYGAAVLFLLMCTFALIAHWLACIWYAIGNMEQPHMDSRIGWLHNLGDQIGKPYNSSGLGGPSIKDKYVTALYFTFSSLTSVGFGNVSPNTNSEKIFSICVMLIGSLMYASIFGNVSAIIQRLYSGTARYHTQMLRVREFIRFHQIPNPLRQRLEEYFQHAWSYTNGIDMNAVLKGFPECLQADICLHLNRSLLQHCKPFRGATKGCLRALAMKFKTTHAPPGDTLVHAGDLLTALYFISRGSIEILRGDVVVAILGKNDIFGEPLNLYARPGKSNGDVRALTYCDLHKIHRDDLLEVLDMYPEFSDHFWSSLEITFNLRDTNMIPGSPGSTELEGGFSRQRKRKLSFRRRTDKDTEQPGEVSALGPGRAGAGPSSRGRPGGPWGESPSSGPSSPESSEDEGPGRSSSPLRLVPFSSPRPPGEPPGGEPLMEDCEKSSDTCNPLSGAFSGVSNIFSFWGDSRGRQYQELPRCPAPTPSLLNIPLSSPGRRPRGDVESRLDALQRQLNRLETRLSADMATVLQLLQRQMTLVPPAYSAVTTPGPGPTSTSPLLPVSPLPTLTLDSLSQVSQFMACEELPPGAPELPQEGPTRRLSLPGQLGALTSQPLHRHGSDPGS
row,Structure (SMILES),"hERG current change (%, negative = inhibition) at 10uM"
1,CCOC(=O)c1sc(NC(=O)CSc2nccc(C)n2)c(C#N)c1C,-4.68%
2,COc1cccc(CNC(=O)CN2CCC(c3nc4ccc(C)cc4[nH]3)CC2)c1,-68.4%
3,O=C(c1ccc(-n2cncn2)c([N+](=O)[O-])c1)N1CCN(S(=O)(=O)c2ccc(Br)cc2)CC1,-67.5%
4,CN1C(=O)NC(c2ccccc2[N+](=O)[O-])C2=C1CCCC2=O (centres unmarked),10.1%
5,O=C(CN1CCC(n2nnc3cc(F)ccc32)CC1)NC1CCCCC1,-32.8%
6,CCOc1cccc(-c2cc(=O)[nH][nH]2)c1,1.58%
7,Cc1c(C=O)c2ccccc2n1Cc1ccc([N+](=O)[O-])cc1,-78.1%
8,CCOC(=O)Cc1csc(NC(=O)CSc2nnc(-c3ccncc3)n2Cc2ccco2)n1,-5.63%
9,COc1ccccc1OCCCCN1CCN(C(c2ccccc2)c2ccccc2)CC1.O=C(O)C(=O)O,-73%
10,CSCC[C@H](NC(=O)C1=NN(c2c(F)c(F)cc(F)c2F)C(=O)CC1)c1nc2ccccc2[nH]1,-13.3%
11,CC(C)CN1C2CCCC1CC(NC(=O)c1ccc([N+](=O)[O-])cc1)C2 (centres unmarked),-78.3%
12,O=C(O)CSc1ccc2nnc(-c3cccnc3)n2n1,12.2%
13,CCN(CC(=O)NCc1ccc(Cl)cc1)C(=O)CCc1ccccc1,-58.7%
14,COc1ccc(C(c2nnnn2Cc2ccccc2)N2CCN(c3ccccc3)CC2)cc1.Cl (centres unmarked),-6.94%
15,Cc1ccccc1CSc1nnc(-c2cnccn2)n1C,7.84%
16,Cc1cc(C)nc(NC(=O)c2ccccc2O)n1,18.3%
17,Cc1ccc(Nc2nc(CSc3nnnn3-c3ccccc3)cs2)cc1,14.7%
18,O=C(c1ccco1)c1cn(Cc2ccccc2)c2ccccc12,-6.75%
19,NC(=O)c1cccnc1Nc1ccccc1F,0.0995%
20,Cc1ccc(N(C(=O)Cn2nnc3ccccc32)C(C(=O)NCc2ccccc2)c2ccccn2)cc1 (centres unmarked),-45.5%
21,N#Cc1ccccc1S(=O)(=O)N1CCN(C(=O)c2ccc(-n3cncn3)c([N+](=O)[O-])c2)CC1,-23.3%
22,CCn1cc(C(=O)N2CCCCC2)c(=O)c2cc(S(=O)(=O)N3CCC(C)CC3)ccc21,-18.4%

row,Structure (SMILES),"hERG current change (%, negative = inhibition) at 10uM"
1,COc1ccc(S(=O)(=O)N2CCOCC2)cc1C(=O)N(C)CCOc1ccc(Cl)cc1,-79.8%
2,COc1cccc(CC2(CO)CCN(Cc3cnc(N4CCOCC4)s3)CC2)c1,-54.7%
3,Cc1cc(C)cc(-n2ncc3c2CCCC3NC(=O)C2(C(N)=O)CC2)c1 (centres unmarked),13.7%
4,CCSc1nnc(N2C(=O)CC(c3ccsc3)C3=C2CC(C)(C)CC3=O)s1 (centres unmarked),-6.24%
5,CC(C)(C)C(=O)N1CCN(c2ccc([N+](=O)[O-])c(NCc3cccnc3)c2)CC1,-29.3%
6,CCCC/C(O)=C1\C(=O)CCCC1=NCCc1c(C)[nH]c2ccccc12,-12%
7,CN(C)C(=O)CSc1nnc(NC(=O)CCc2ccccc2)s1,-5.24%
8,CN1CCN(c2ncnc3nc[nH]c23)CC1,18.5%
9,Cc1c(-c2cc[n+]([O-])cc2)oc2ccc(Br)cc2c1=O,-54.2%
10,O=C(O)CSCC(=O)Nc1ccc(C(=O)O)cc1,12.5%
11,COc1ccc(CCNC(=O)Cn2nc(C)n3nc(-c4ccccc4)cc3c2=O)cc1OC,2%
12,O=C(OCC(=O)N1CCCc2ccccc21)c1ccccc1NCCO,-15.9%
13,Cc1nn(C)c(C)c1NC(=O)/C(C#N)=C\N(C)C,12.6%
14,NC(=O)CCn1c(C(=O)c2cc(Cl)c(N)c(Cl)c2)c2ccccc2[n+]1[O-],17.9%
15,Cn1c(=O)c2c(nc(SCC(=O)O)n2Cc2cc3c(cc2Cl)OCO3)n(C)c1=O,6.88%
16,CC(=O)/C(=N\Nc1ccc(C)cc1)Sc1nncn1C,-12.8%
17,COc1ccc(OCC(=O)Nc2ccncc2)cc1,-17.3%
18,CN1CCN(CCC(=O)N/N=C/c2cc([N+](=O)[O-])ccc2O)CC1,1.18%
19,Brc1ccc(-c2nnc3n2-c2ccccc2CC3)cc1,-41.3%
20,CCCC(=O)N1CCN(c2nc3ccc(Cl)cc3s2)CC1,-70.2%
21,O=C(CSc1nccc(=O)[nH]1)Nc1cccc(S(=O)(=O)N2CCOCC2)c1,4.22%
22,CC1C(c2ccccc2)=NNc2nc3c(c(=O)n(C)c(=O)n3C)n21 (centres unmarked),3.99%
